# Source: the supplement of paper PMC11628255, “Interference of metal ions on the bioluminescent signal of firefly, Renilla, and NanoLuc luciferases in high-throughput screening assays” (Frontiers in Chemistry, 2024)
# ± gives the standard deviation of the averaged measurements.
# Test system: Renilla luciferase (RLuc)
# Experiment: residual bioluminescent signal relative to negative control without GSH; higher = less interference (more residual luciferase signal)
# Conditions: screening conditions buffer
# Method: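 Selected metal salts at 3-4 concentrations tested on purified FLuc, NLuc or RLuc in screening buffer with 0, 0.2 or 2 mM glutathione added; 10 min enzyme pre-incubation at RT, luminescence 10 min after substrate. Signal normalised to negative control without GSH (% N_VALUE); triplicate wells.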
# [1] = metal salt concentration 0.2 mM, glutathione 0 mM
# [2] = metal salt concentration 0.2 mM, glutathione 0.2 mM
# [3] = metal salt concentration 0.2 mM, glutathione 2 mM
# [4] = metal salt concentration 1 mM, glutathione 0 mM
# [5] = metal salt concentration 1 mM, glutathione 0.2 mM
# [6] = metal salt concentration 1 mM, glutathione 2 mM
smiles,measurement,setting,value
O=[N+]([O-])[O-].[Ag+] [silver nitrate],residual bioluminescent signal,"metal salt concentration 0.002 mM, glutathione 0 mM",116 ± 9.8%
same,residual bioluminescent signal,"metal salt concentration 0.002 mM, glutathione 0.2 mM",109 ± 15%
same,residual bioluminescent signal,"metal salt concentration 0.002 mM, glutathione 2 mM",165 ± 28%
same,residual bioluminescent signal,"metal salt concentration 0.0684 mM, glutathione 0 mM",49.2 ± 15%
same,residual bioluminescent signal,"metal salt concentration 0.0684 mM, glutathione 0.2 mM",115 ± 7.6%
same,residual bioluminescent signal,"metal salt concentration 0.0684 mM, glutathione 2 mM",160 ± 13%
same,residual bioluminescent signal,[1],5.26 ± 2.6%
same,residual bioluminescent signal,[2],119 ± 16%
same,residual bioluminescent signal,[3],174 ± 13%
same,residual bioluminescent signal,[4],2.52 ± 2%
same,residual bioluminescent signal,[5],102 ± 13%
same,residual bioluminescent signal,[6],171 ± 12%
O=[N+]([O-])[O-].O=[N+]([O-])[O-].[Cu+2] [copper(II) nitrate],residual bioluminescent signal,"metal salt concentration 0.1 mM, glutathione 0 mM",90.5 ± 7.6%
same,residual bioluminescent signal,"metal salt concentration 0.1 mM, glutathione 0.2 mM",101 ± 3.8%
same,residual bioluminescent signal,"metal salt concentration 0.1 mM, glutathione 2 mM",115 ± 12%
same,residual bioluminescent signal,"metal salt concentration 0.132 mM, glutathione 0 mM",79.1 ± 10%
same,residual bioluminescent signal,"metal salt concentration 0.132 mM, glutathione 0.2 mM",88.3 ± 16%
same,residual bioluminescent signal,"metal salt concentration 0.132 mM, glutathione 2 mM",135 ± 20%
same,residual bioluminescent signal,[1],107 ± 14%
same,residual bioluminescent signal,[2],98.8 ± 24%
same,residual bioluminescent signal,[3],120 ± 19%
same,residual bioluminescent signal,[4],2.29 ± 2.2%
same,residual bioluminescent signal,[5],27.7 ± 5.2%
same,residual bioluminescent signal,[6],122 ± 20%
O=[N+]([O-])[O-].O=[N+]([O-])[O-].[Zn+2] [zinc nitrate],residual bioluminescent signal,[4],112 ± 18%
same,residual bioluminescent signal,[5],116 ± 25%
same,residual bioluminescent signal,[6],158 ± 11%
same,residual bioluminescent signal,"metal salt concentration 2.5 mM, glutathione 0 mM",104 ± 9.8%
same,residual bioluminescent signal,"metal salt concentration 2.5 mM, glutathione 0.2 mM",110 ± 13%
same,residual bioluminescent signal,"metal salt concentration 2.5 mM, glutathione 2 mM",110 ± 6.2%
same,residual bioluminescent signal,"metal salt concentration 4.13 mM, glutathione 0 mM",89.4 ± 5%
same,residual bioluminescent signal,"metal salt concentration 4.13 mM, glutathione 0.2 mM",96.3 ± 13%
same,residual bioluminescent signal,"metal salt concentration 4.13 mM, glutathione 2 mM",46.9 ± 19%
same,residual bioluminescent signal,"metal salt concentration 10 mM, glutathione 0 mM",2.06 ± 0.69%
same,residual bioluminescent signal,"metal salt concentration 10 mM, glutathione 0.2 mM",4.57 ± 0.79%
same,residual bioluminescent signal,"metal salt concentration 10 mM, glutathione 2 mM",2.74 ± 2.1%
